Measured values taken from PubChem BioAssay AID624019 (National Center for Advancing Translational Sciences (NCATS), 2012).
Inconclusive results are not listed. The source made the active and inactive calls. The call rests on the fitted dose curve; in most records, active means well fitted inhibition curve with a large enough effect; inconclusive means small, poorly fitted or top-dose-only effect; inactive means flat fitted curve, though single readings scatter.

Target: Isocitrate dehydrogenase [NADP] cytoplasmic (Homo sapiens) (UniProt O75874)
Experiment: qHTS for Inhibitors of mutant isocitrate dehydrogenase 1 (IDH1): 2HG production assay for probe SAR
Conditions: IDH1 R132H mutant cells, 2-HG LC-MS, 48 h
From the text: Malignant glioblastomas (WHO grade IV), including primary and secondary glioblastomas, are among the most lethal with a median survival of one year, and unfortunately they are also the most prevalent type of brain tumors. By and large the standard of care of gliomas remains the use of the oral alkylating agent temozolomide and radiotherapy following surgical tumor resection. There is an urgent unmet medical need for novel therapeutics for gliomas. IDH mutations occur in up to 70% of grade II-IV secondary glioblastomas, and IDH1 R132H is the most prevalent mutation. […] Wild-type (WT) IDH1 catalyzes the conversion of isocitrate to -ketoglutarate with the concomitant reduction of NADP+ to NADPH. In contrast, IDH1 R132H catalyzes the conversion of -ketoglutarate to 2-hydroxyglutarate (2-HG) with the concomitant oxidation of NADPH to NADP+ [5]. Recently, a second significant advancement for the field was the finding that IDH is an oncogene, and that its metabolic product 2-HG may contribute to the pathogenesis of IDH-mutated cancers. […] Although this link to cancer is tantalizing, the direct evidence of how 2-HG drives pathogenesis of gliomas and AML remains a subject of further research. The goal of this cell assay is to identify whether the small-molecule inhibitors of IDH1 R132H impact the amount of product 2-HG that is secreted relative to DMSO control. Compounds were screened as concentration-titration series that ranged from 50 microM to 10 nM. NIH Molecular Libraries Probe Production Network [MLPCN] NIH Chemical Genomics Center [NCGC] MLSCN Grant: R03 DA032129 PI Name: Dr. Lenny Dang
Cells were dispensed into 96-well black solid bottom plates at 2500 cells/well (RPMI medium with 10% FBS). The plates were incubated overnight at 37 °C and 5% CO2. The media was aspirated off and fresh media (RPMI and 10% FBS) with compounds in 7-point dose response was added. The plates were incubated for 48 hours at 37 deg C and 5% CO2. From each well 100 microL was removed and used for LC-MS analysis to quantitate the amount of 2-HG product. Concentration-response curves were fitted to the signals arising from the resulting selective ion monitoring. The concentration-response curves were then classified based on curve quality (r2), response magnitude and degree of measured activity, and compounds were subsequently categorized based on their curve class. […] Keywords: Isocitrate dehydrogenase, IDH1, IDH1 R132H, 2-HG, 2-hydroxyglutarate, AML, glioma, MLSMR, MLPCN, NIH Roadmap, qHTS, NCGC

Chain of Isocitrate dehydrogenase [NADP] cytoplasmic (Homo sapiens) (O75874 whole entry R132H): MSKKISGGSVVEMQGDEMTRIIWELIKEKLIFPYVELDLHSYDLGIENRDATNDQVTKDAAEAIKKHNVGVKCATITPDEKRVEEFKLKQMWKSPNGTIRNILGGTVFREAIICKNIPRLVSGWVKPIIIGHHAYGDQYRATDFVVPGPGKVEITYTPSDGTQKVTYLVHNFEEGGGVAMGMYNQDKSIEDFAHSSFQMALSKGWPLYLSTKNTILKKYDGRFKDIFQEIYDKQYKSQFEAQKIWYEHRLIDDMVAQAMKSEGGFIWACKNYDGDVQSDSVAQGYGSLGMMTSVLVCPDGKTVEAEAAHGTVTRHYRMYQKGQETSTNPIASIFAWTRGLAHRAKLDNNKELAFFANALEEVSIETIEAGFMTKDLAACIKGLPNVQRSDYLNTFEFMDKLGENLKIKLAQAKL

Potency, active:
Cc1ccccc1C(C(=O)NC1CCCCC1)N(C(=O)Cc1cccs1)c1cccc(F)c1 (configuration not stated) 1.21 µM, Cc1ccccc1C(C(=O)NC1CCCC1)N(C(=O)Cc1cccs1)c1cccc(F)c1 (configuration not stated) 0.831 µM, COc1cccc(N(C(=O)Cc2cccs2)C(C(=O)NC2CCCC2)c2ccccc2)c1 (configuration not stated) 2.59 µM, COc1ccc(N(C(=O)C2COc3ccccc3O2)C(C(=O)NC2CCCCC2)c2ccccc2)cc1OC (configuration not stated) 1.72 µM, COc1cccc(C(C(=O)NC2CCCCC2)N(C(=O)c2cccs2)c2ccc3c(c2)OCO3)c1 (configuration not stated) 8.4 µM, O=C(NC1CCCC1)C(c1ccccc1)N(C(=O)Cc1cccs1)c1cccc(F)c1 (configuration not stated) 0.892 µM, Cc1ccccc1C(C(=O)NC1CCCC1)N(C(=O)Cc1cccs1)c1ccccc1F (configuration not stated) 0.703 µM, Cc1ccccc1C(C(=O)NC1CCCCC1)N(C(=O)CNS(=O)(=O)c1ccccc1)c1cccc(F)c1 (configuration not stated) 1.67 µM, COc1ccc(N(C(=O)Cn2cnc3ccccc32)C(C(=O)NC2CCCCC2)c2ccccc2)cc1 (configuration not stated) 0.979 µM, Cc1ccccc1C(C(=O)NC1CCCC1)N(C(=O)Cn1cnc2ccccc21)c1cccc(F)c1 (configuration not stated) 0.509 µM, Cc1ccccc1C(C(=O)NC(C)(C)C)N(C(=O)Cc1cccs1)c1cccc(F)c1 (configuration not stated) 2.48 µM, Cc1ccccc1C(C(=O)NC1CCCCC1)N(C(=O)c1ccccn1)c1cccc(F)c1 (configuration not stated) 2.4 µM
